This passage reports inhibition results from ChEMBL document CHEMBL1961873, “Compounds: GSK PKIS; Assays: Nanosyn kinase panel” (2012).

The target of assay [1] is Death-associated protein kinase 1 (Homo sapiens) (UniProt P53355). Conditions: at 1 µM.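 Also: each value is a mean inhibition figure.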
Assay [2] has as its target T1, Serine/threonine-protein kinase DCLK2 (Homo sapiens) (UniProt Q8N568).
T1 sequence (whole entry): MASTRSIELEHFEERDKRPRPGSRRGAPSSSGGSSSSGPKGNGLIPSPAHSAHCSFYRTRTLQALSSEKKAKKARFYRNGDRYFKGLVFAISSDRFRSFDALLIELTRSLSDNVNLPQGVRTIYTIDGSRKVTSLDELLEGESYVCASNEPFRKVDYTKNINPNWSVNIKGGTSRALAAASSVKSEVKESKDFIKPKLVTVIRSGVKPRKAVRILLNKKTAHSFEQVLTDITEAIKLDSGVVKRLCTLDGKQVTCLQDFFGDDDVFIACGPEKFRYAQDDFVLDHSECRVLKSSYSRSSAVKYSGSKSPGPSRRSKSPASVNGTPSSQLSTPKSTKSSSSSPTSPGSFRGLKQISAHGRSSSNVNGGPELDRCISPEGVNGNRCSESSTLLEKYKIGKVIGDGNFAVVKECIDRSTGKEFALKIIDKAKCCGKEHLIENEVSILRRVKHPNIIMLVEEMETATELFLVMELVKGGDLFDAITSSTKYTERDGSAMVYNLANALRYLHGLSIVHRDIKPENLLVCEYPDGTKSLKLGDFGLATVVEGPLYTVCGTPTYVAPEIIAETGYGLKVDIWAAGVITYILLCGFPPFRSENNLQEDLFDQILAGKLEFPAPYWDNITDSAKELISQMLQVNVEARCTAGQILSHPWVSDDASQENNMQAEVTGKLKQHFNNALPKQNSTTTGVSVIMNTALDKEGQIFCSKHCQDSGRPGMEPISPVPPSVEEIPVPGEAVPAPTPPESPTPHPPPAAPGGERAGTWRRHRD
Conditions: at 0.1 µM.

Assay [3] concerns the target T1, Serine/threonine-protein kinase DCLK2 (Homo sapiens). To be noted: at 1 µM.
Assay [4] has as its target MAP kinase-activated protein kinase 2 (Homo sapiens) (UniProt P49137). To be noted: at 0.1 µM.
Assay [5] shares this target. To be noted: at 1 µM.
Assay [6] deals with MAP kinase-activated protein kinase 3 (Homo sapiens) (UniProt Q16644). To be noted: at 0.1 µM.
The target is the same in assay [7]. To be noted: at 1 µM.
The target in assay [8] is Serine/threonine-protein kinase MARK1 (Homo sapiens) (UniProt Q9P0L2). Conditions: at 0.1 µM.
Sequence of Serine/threonine-protein kinase MARK1 (Homo sapiens) (Q9P0L2 whole entry, looked up): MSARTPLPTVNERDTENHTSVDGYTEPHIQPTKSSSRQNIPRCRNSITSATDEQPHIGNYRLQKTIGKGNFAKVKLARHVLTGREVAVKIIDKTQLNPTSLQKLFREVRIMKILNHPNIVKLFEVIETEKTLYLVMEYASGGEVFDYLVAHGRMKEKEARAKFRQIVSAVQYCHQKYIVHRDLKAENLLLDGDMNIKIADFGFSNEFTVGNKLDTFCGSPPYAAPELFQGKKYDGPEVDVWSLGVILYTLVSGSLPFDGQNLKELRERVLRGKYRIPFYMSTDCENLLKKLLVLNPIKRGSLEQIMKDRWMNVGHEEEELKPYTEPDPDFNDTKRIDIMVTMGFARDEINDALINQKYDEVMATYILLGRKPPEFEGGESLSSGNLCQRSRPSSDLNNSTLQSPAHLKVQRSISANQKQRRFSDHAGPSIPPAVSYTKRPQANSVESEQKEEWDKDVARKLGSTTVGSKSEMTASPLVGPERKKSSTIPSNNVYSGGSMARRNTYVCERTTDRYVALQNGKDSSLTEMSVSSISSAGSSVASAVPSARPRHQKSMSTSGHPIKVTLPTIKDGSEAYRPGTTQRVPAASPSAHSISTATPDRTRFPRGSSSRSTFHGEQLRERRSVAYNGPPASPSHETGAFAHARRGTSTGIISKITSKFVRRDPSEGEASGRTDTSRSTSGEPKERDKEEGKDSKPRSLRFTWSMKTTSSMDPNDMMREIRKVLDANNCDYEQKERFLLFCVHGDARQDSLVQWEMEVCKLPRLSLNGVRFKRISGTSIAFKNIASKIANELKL
For assay [9] the target is unchanged. Conditions: at 1 µM.
Assay [10] concerns the target MAP/microtubule affinity-regulating kinase 3 (Homo sapiens) (UniProt P27448). Conditions: at 0.1 µM.
For assay [11] the target is unchanged. To be noted: at 1 µM.
The target of assay [12] is T2, MAP/microtubule affinity-regulating kinase 4 (Homo sapiens) (UniProt Q96L34).
T2 sequence (whole entry): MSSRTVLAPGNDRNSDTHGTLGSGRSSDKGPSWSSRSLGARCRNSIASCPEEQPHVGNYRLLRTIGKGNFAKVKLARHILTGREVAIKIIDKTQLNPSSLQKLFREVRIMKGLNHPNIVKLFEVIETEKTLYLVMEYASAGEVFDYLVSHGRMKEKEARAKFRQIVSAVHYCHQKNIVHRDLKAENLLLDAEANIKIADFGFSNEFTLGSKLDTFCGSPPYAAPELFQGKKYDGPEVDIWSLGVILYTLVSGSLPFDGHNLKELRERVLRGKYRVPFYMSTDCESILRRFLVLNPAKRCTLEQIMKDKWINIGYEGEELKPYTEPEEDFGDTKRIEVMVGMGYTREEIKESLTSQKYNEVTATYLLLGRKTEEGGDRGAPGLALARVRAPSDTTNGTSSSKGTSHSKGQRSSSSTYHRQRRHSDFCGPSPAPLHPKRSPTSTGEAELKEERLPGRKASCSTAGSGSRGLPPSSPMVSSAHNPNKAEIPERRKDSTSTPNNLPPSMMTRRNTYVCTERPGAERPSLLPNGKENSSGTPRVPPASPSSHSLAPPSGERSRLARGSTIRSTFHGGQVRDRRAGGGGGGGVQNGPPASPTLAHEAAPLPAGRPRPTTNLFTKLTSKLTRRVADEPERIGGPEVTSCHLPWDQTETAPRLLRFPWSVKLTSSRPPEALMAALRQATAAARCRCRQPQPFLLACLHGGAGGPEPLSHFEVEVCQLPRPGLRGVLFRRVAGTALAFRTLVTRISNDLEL
To be noted: at 0.1 µM.

Assay [13] has as its target T2, MAP/microtubule affinity-regulating kinase 4 (Homo sapiens). Conditions: at 1 µM.
Assay [14] deals with Maternal embryonic leucine zipper kinase (Homo sapiens) (UniProt Q14680). To be noted: at 0.1 µM.
Sequence of Maternal embryonic leucine zipper kinase (Homo sapiens) (Q14680 whole entry, looked up): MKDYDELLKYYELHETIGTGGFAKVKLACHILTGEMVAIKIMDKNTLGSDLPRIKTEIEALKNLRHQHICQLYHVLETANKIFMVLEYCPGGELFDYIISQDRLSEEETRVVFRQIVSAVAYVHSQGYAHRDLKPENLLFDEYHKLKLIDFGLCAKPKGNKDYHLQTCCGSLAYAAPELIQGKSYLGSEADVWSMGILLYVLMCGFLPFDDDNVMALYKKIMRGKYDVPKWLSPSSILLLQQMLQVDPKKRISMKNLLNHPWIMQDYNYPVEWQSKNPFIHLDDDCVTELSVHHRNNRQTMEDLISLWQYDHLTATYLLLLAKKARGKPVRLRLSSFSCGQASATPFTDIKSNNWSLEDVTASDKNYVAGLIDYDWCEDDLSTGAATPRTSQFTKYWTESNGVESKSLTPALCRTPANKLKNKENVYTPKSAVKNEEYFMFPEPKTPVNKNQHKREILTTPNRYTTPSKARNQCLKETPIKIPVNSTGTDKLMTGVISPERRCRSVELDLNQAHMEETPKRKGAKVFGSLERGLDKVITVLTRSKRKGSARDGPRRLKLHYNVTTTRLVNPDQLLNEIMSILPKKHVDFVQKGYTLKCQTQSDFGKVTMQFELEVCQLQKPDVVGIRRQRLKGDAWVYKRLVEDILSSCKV
Assay [15] has the same target. Conditions: at 1 µM.
The target of assay [16] is MAP kinase-interacting serine/threonine-protein kinase 1 (Homo sapiens) (UniProt Q9BUB5). To be noted: at 0.1 µM.
Sequence of MAP kinase-interacting serine/threonine-protein kinase 1 (Homo sapiens) (Q9BUB5 whole entry, looked up): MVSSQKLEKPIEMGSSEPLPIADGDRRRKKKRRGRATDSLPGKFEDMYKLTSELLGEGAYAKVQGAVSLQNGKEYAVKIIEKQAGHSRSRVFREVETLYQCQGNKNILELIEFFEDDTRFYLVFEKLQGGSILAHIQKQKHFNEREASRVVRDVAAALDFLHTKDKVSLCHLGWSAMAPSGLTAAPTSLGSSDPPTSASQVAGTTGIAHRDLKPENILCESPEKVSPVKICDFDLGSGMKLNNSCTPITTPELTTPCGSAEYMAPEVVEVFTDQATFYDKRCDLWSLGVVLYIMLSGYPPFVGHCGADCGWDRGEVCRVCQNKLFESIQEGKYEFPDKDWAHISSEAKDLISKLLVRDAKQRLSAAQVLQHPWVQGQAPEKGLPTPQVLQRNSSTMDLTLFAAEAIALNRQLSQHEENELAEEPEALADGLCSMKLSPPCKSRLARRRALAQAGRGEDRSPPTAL
Assay [17] has the same target. To be noted: at 1 µM.
Assay [18] has as its target MAP kinase-interacting serine/threonine-protein kinase 2 (Homo sapiens) (UniProt Q9HBH9). To be noted: at 0.1 µM.
Assay [19] has the same target. Conditions: at 1 µM.
In assay [20] the target is Serine/threonine-protein kinase MARK2 (Homo sapiens) (UniProt Q7KZI7). To be noted: at 0.1 µM.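 Also: mean percent inhibition of PAR-1Balpha kinase activity, reported from the GSK PKIS screen.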
Sequence of Serine/threonine-protein kinase MARK2 (Homo sapiens) (Q7KZI7 whole entry): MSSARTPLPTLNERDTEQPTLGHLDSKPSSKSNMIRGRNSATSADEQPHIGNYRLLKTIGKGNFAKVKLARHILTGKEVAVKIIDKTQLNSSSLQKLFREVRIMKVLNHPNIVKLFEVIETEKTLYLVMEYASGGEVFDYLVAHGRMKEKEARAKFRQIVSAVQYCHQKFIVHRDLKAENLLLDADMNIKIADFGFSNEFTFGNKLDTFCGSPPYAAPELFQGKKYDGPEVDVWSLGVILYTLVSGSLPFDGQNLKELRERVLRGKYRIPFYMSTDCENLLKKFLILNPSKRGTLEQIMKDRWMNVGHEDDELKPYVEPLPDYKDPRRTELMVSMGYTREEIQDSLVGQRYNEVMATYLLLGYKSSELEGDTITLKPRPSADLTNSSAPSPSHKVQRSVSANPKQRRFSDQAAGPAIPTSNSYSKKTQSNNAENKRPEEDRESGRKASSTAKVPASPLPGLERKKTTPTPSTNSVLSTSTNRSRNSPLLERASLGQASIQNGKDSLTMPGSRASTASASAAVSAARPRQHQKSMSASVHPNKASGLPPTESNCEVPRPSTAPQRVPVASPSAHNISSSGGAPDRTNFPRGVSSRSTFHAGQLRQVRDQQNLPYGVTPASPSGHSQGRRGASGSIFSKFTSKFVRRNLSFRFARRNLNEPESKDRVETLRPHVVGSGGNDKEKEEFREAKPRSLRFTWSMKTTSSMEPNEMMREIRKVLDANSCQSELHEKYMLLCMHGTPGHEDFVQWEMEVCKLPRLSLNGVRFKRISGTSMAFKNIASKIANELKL

Sequence of MAP kinase-interacting serine/threonine-protein kinase 2 (Homo sapiens) (Q9HBH9 whole entry, looked up): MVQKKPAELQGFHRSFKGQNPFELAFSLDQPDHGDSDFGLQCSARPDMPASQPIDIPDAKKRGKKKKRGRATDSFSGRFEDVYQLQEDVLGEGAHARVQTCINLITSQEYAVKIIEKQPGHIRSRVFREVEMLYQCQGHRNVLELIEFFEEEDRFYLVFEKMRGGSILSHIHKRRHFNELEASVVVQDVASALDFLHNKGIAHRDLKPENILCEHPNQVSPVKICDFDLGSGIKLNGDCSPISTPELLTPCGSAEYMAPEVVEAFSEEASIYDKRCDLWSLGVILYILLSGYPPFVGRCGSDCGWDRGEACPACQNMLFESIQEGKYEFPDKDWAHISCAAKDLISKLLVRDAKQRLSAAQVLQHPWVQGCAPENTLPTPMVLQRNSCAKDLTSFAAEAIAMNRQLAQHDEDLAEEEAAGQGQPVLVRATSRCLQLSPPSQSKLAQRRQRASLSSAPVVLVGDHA
Sequence of MAP kinase-activated protein kinase 2 (Homo sapiens) (P49137 whole entry, looked up): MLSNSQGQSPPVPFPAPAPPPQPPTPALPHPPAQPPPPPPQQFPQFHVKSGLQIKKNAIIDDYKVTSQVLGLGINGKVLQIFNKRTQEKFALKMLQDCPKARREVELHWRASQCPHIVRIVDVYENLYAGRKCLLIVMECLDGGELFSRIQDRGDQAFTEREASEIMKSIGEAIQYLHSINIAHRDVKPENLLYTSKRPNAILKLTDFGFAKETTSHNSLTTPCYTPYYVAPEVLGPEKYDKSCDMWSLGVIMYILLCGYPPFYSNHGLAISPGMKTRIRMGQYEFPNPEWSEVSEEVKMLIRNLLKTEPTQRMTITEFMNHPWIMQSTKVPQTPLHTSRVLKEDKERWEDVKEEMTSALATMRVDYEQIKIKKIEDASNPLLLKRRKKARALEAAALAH
Sequence of Death-associated protein kinase 1 (Homo sapiens) (P53355 whole entry, looked up): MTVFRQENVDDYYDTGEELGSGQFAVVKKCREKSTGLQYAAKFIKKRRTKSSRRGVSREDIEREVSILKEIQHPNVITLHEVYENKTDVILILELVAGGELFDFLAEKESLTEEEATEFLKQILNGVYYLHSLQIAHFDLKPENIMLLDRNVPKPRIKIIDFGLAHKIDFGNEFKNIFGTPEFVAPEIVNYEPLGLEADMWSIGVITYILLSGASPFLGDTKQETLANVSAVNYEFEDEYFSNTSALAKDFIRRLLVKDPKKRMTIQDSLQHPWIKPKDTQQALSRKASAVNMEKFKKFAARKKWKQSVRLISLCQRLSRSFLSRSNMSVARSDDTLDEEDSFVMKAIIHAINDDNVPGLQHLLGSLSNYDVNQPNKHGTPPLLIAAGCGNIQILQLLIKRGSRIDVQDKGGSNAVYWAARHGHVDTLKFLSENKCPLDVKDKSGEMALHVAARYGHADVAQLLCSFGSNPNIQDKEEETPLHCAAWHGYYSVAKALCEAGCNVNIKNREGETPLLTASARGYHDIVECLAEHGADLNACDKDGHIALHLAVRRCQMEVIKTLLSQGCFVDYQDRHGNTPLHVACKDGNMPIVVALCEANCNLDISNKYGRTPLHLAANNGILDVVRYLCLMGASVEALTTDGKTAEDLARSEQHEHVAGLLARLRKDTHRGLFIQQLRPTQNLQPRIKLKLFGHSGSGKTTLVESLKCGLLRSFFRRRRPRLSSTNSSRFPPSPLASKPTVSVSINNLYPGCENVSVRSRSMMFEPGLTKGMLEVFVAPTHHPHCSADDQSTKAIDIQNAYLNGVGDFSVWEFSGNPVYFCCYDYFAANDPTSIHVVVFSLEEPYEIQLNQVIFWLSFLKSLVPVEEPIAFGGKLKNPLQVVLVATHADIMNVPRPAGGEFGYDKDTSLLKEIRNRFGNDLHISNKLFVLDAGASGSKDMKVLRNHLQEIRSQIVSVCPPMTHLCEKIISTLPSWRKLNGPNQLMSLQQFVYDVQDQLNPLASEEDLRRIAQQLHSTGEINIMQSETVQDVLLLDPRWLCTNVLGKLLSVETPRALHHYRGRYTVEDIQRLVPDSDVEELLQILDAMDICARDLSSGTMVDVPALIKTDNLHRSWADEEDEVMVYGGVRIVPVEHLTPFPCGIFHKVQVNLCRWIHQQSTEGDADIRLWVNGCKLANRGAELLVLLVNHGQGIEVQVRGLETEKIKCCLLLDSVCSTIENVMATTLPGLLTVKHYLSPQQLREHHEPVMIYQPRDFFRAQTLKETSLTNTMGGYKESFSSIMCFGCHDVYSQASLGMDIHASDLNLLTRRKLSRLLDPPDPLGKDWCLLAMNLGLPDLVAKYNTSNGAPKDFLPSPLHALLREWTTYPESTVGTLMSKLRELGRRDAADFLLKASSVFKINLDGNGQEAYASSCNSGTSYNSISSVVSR

In the case of `COC(=O)Nc1nc2ccc(S(=O)(=O)c3ccc(NC(=O)Nc4cc(C(F)(F)F)ccc4F)cc3)cc2[nH]1`, the inhibition – broadly, the drop in the measured response relative to a control, in per cent – in [1] was 5.43%; in assay [2], -0.62%; in assay [3], -0.64%; in assay [4], 0.59%; in assay [5], 1.63%; in assay [6], 1.8%. For the same compound, the inhibition in [7] was found to be 3.35%; in assay [8], 2.26%; in assay [9] it was 2.1%; in [10] it was 3.97%; in assay [11] it was 0.83%; in [12] it was 1.2%. Further, the inhibition turned out to be 1.06% in assay [13]; 1.64% in assay [14]; 4.33% in assay [15]; 1.27% in [16]; 1.87% in assay [17]; 1% in assay [18]. For the same compound, the inhibition is 0.01% in [19] and -2.72% in assay [20].
As to `O=C(O[C@H]1CN[C@H](C#Cc2cc3ncnc(Nc4ccc(Cc5ccccc5)cc4)c3s2)C1)N1CCOCC1`, the inhibition was 2.13% in assay [1]; -0.4% in assay [2]; 2.31% in [3]; 0.76% in assay [4]; -0.1% in assay [5]; 3.66% in assay [6]. Besides, the inhibition was determined as 3.19% in [7]; 1.63% in assay [8]; 2.56% in assay [9]; 2.46% in assay [10]; 2.78% in assay [11]; 1.7% in assay [12]. In addition, the inhibition in assay [13] was 0.44%; in [14], 0.46%; in [15] it was -1.31%; in assay [16], 2.67%; in assay [17], 7.67%; in assay [18], 9.26%. Also, the inhibition in assay [19] was 48.1%; in [20] it was -0.11%.
In the case of `COc1cc(/C=N/Nc2ncnc3[nH]ncc23)ccc1O`, the inhibition was 4.2% in assay [1]; 1.49% in assay [2]; 1.35% in assay [3]; 2.01% in assay [4]; 2.3% in [5]; 2.87% in assay [6]. The inhibition was 4% in assay [7]; 7.13% in assay [8]; 35.7% in assay [9]; 7.13% in assay [10]; 30.6% in assay [11]; 1.99% in assay [12]. For the same compound, the inhibition in assay [13] worked out at 15.4%; in assay [14], 15.3%; in assay [15], 75.5%; in [16], 4.69%; in [17], 22.6%; in [18] it was 3.33%. Further, the inhibition in [19] was found to be 25.7%; in assay [20] it was 4.08%.
As to `c1cc(-c2cnn3nc(N4CCOCC4)ccc23)nc(NC2CC2)n1`, the inhibition was 3.38% in assay [1]; -0.25% in assay [2]; -2.52% in [3]; 1.29% in assay [4]; 1.97% in [5]; 5.27% in [6]. Further, the inhibition in [7] is 6.31%; in assay [8], 3.55%; in [9] it was 10.3%; in [10], 4.76%; in assay [11] it was 12.9%; in [12] it was 1.01%. For the same compound, the inhibition in [13] was 5.05%; in [14], 8.27%; in [15], 43.9%; in assay [16] it was 4.33%; in assay [17], 19.8%; in [18], 7.65%. For the same compound, the results for the inhibition in assay [19] and in assay [20] were 42.5% and 0.85%, respectively.
Regarding `NC(=O)c1sc(-n2cnc3ccc(C(F)(F)F)cc32)cc1OCc1ccccc1Br`, the inhibition in assay [1] is -0.59%; in assay [2], 0.84%; in [3] it was -0.41%; in [4], 1.86%; in assay [5], 0.94%; in assay [6], 4.27%. The inhibition in assay [7] was 4.34%; in assay [8] it was 2.69%; in assay [9], 4.02%; in assay [10], 0.94%; in [11] it was 11.5%; in assay [12] it was 1.2%. Also, the inhibition was 2.56% in assay [13]; 2.87% in [14]; 7.71% in assay [15]; 2.89% in [16]; 5.77% in assay [17]; 1.04% in assay [18]. Besides, the results for the inhibition in assay [19] and in assay [20] were 3.71% and -0.38%, respectively.
For the compound `CNC(=O)c1cccc(C#Cc2cncnc2Nc2ccc(OCc3cccc(F)c3)c(Cl)c2)c1`, the inhibition in [1] was -1.89%; in assay [2], -9.58%; in assay [3], -6.14%; in assay [4], 1.01%; in assay [5], 0.58%; in assay [6], 1.88%. Also, the inhibition in assay [7] was 1.66%; in assay [8], -0.72%; in [9], 1.6%; in [10], 1.07%; in [11], 23.2%; in [12], -0.97%. For the same compound, the inhibition in assay [13] was 0.31%; in assay [14] it was -3.3%; in assay [15], -0.86%; in assay [16], 3.12%; in [17], 26.2%; in [18], 1.92%. The values for the inhibition in assay [19] and in assay [20] were 13.1% and -2.05%, respectively.
